# Assay results published in PubChem BioAssay (NCATS).
# Results filed as inconclusive are left out. Active and inactive are the calls of the source. The call rests on the fitted dose curve; in most records, active means well fitted cell-killing curve with a large enough effect; inconclusive means small, poorly fitted or top-dose-only effect, or effect the other way; inactive means no such curve, though single readings can be large or run the other way.
# Assay: Quantitative High-Throughput drug screen in 47 multiple myeloma cell lines against the NCATS MIPE library collection: PCM6_Riken cell viability assay (AID 1919870); further: nearly all actives have a fitted effect of over 30% in size;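 on viability (% of control): 100% = DMSO-only wells and 0% = media-only wells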
# Conditions: CellTiter-Glo ATP, 48 h; series mostly up to 45.8 µM; viability (% of control): at the top concentration
# Outline: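 ATP-based luminescence (CellTiter-Glo, 5 min RT incubation) quantified surviving cells following two days' treatment with MIPE 4.0 agents at 37 °C, 5% CO2.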
# Potency means the concentration at half of the fitted maximal effect.
SMILES,Potency,viability (% of control)
CC1=C(C(=O)Nc2cc3cn[nH]c3cc2F)C(c2ccc(Cl)cc2F)N=C(c2ccnc(Cl)c2)N1 (centres undefined),6.62 µM (active),–
Cc1[nH]c(C=C2C(=O)Nc3ccccc32)c(C)c1CCC(=O)O,10.5 µM (active),–
COc1cc(N2CCC(C(N)=O)CC2)ccc1Nc1nc(N)c(Cl)c(Nc2ccccc2S(=O)(=O)C(C)C)n1,0.833 µM (active),–
C[C@H](NC(=O)Cc1cc(F)cc(F)c1)C(=O)N[C@H](C(=O)OC(C)(C)C)c1ccccc1,–,120% (inactive)
C[C@H]1[C@@H](OC(=O)CCC(=O)O)O[C@@H]2O[C@@]3(C)CC[C@@H]4[C@H](C)CC[C@@H]1[C@@]24OO3,5.9 µM (active),–
CC(C)n1cnc2c(NCCc3ccc(O)cc3)nc(-c3csc4ccccc34)nc21,10.5 µM (active),–
c1ccc(CNc2nc(NCc3ccccc3)c3ccccc3n2)cc1,8.33 µM (active),–
C#C[C@]1(O)CC[C@@H]2[C@@H]3CCc4cc(O)ccc4[C@H]3CC[C@@]21C,14.8 µM (active),–
CC(=O)SCC(Cc1ccccc1)C(=O)NCC(=O)OCc1ccccc1 (centres undefined),1.48 µM (active),–
CN1C(C(=O)Nc2ccccn2)=C(O)c2sc(Cl)cc2S1(=O)=O,2.64 µM (active),–
COc1cc(OC)c(NC(=O)Nc2cc(C)on2)cc1Cl,–,108% (inactive)
COc1cc([C@@H]2c3cc4c(cc3[C@@H](O[C@@H]3O[C@@H]5CO[C@@H](c6cccs6)O[C@@H]5[C@H](O)[C@@H]3O)[C@H]3COC(=O)[C@H]23)OCO4)cc(OC)c1O,0.662 µM (active),–
CC(C)(N)c1ccc(-c2nc3ccccc3nc2-c2ccccc2)cc1,10.5 µM (active),–
COc1cc2c(cc1OC)[C@@H]1C(=O)c3ccc4c(c3O[C@@H]1CO2)C=CC(C)(C)O4,7.43 µM (active),–
CC1(C)[C@H](O[C@H]2O[C@H](C(=O)O)[C@@H](O)[C@H](O)[C@H]2O[C@@H]2O[C@H](C(=O)O)[C@@H](O)[C@H](O)[C@H]2O)CC[C@@]2(C)[C@H]1CC[C@]1(C)[C@H]2C(=O)C=C2[C@H]3C[C@@](C)(C(=O)O)CC[C@]3(C)CC[C@]21C,–,141% (inactive)
CCn1c(=O)c2c(nc(C=Cc3ccc(OC)c(OC)c3)n2C)n(CC)c1=O,–,123% (inactive)
O=C(Nc1ccc(Oc2ccnc3[nH]ccc23)c(F)c1)c1cccn(-c2ccc(F)cc2)c1=O,23.5 µM (active),–
O=C(c1ccc(F)cc1)N1CCC[C@H](c2nc(-c3ccc(F)cc3)no2)C1,–,111% (inactive)
COc1cc(C(=O)NC2CCN(C)CC2)ccc1Nc1ncc2c(n1)N(C1CCCC1)CCC(=O)N2C(C)C,18.7 µM (active),–
N[C@H]1CN(c2c(F)cc3c(=O)c(C(=O)O)cn(C4C[C@@H]4F)c3c2Cl)CC12CC2 (some centres undefined),–,109% (inactive)
O=S(=O)(O)CCSSCCS(=O)(=O)O,–,140% (inactive)
CCc1cc(C(C)=NOCc2ccc(C3CCCCC3)c(C(F)(F)F)c2)ccc1CN1CC(C(=O)O)C1,11.8 µM (active),–
CNC(=O)Nc1ccc(-c2nc(N3CC4CCC(C3)O4)c3cnn(C4CCC5(CC4)OCCO5)c3n2)cc1,0.0662 µM (active),–
CC(C)c1cnn2c(NCc3ccccc3)cc(NCCCCCCN)nc12,13.2 µM (active),–
C[C@@H]1[C@H](C)CC[C@]2(C(=O)O)CC[C@]3(C)C(=CC[C@@H]4[C@@]5(C)C[C@@H](O)[C@H](O)[C@@](C)(CO)[C@H]5CC[C@]43C)[C@@H]12,–,89.5% (inactive)
CCOc1cc2ncc(C#N)c(Nc3ccc(OCc4ccccn4)c(Cl)c3)c2cc1NC(=O)C=CCN(C)C,0.332 µM (active),–
Cc1cnc(NC(=O)Nc2cc(Br)c(C)cc2OC[C@@H]2CNCCO2)cn1,10.5 µM (active),–
C#C[C@]1(O)CC[C@@H]2[C@@H]3CCC4=CC(=O)CC[C@@H]4[C@H]3CC[C@@]21CC,–,83.4% (inactive)
CN1CCc2c(c3ccccc3n2Cc2ccc(C(=O)NO)cc2)C1,16.6 µM (active),–
